# System: LCK
# Settings: concentration: 1 μM, replicates: in singlicate; n = 1
# 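Also: KINOMEscan kinase panel screen.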
row,SMILES,%Inh
1,Nc1n[nH]c2cnc(-c3ccccc3)cc12 [SB-642124],0%
2,CN1CCN(Cc2cccc(-c3ccc4c(Nc5ccc(Oc6ccccc6)cc5)ccnc4c3)c2)CC1 [GW578342],95.2%
3,Nc1ncc(-c2cccnc2)c2scc(-c3ccc4c(c3)CCN4C(=O)Cc3ccccc3)c12 [GSK683281],70%
4,O=C(Nc1cccc(-c2nn3ncccc3c2-c2ccnc(Nc3ccccc3)n2)c1)c1c(F)cccc1F [GSK198271],99.3%
5,Cl.c1ccc(-c2ccc3c(Nc4ccc5[nH]ccc5c4)ccnc3c2)nc1 [GW440138],70%
6,Cc1ccc(C(=O)Nc2ccc(Nc3ccnc4cc(-c5nccs5)ccc34)cc2O)cc1.Cl [GW494702],86%

# System: LIMK1
# Settings: concentration: 1 μM, replicates: in singlicate; n = 1
row,SMILES,%Inh
1,Nc1ncnc2c1nc(-c1ccccc1)n2-c1ccccc1 [SKF-97293],0%
2,CC(=O)Nc1nc2cnc(Nc3cc(NC(=O)c4cccc(C5(C#N)CC5)c4Cl)ccc3C)nc2s1,0%
3,c1ccc(Oc2ccc(Nc3ccnc4cc(-c5ccc(CNCCN6CCOCC6)o5)ccc34)cc2)nc1 [GW567145],0%
4,Cn1cc(-c2[nH]c3cc(NC(=O)[C@H](N)C4CCCCC4)cc4c3c2C=NNC4=O)cn1,90.6%
5,CC(C)c1nc(-c2cccc(NS(=O)(=O)c3c(F)cccc3F)c2F)c(-c2ccnc(Nc3ccc(N4CCOCC4)nc3)n2)s1 [GSK2008607],99.9%
6,COc1cc(Nc2nccc(-c3c(-c4cccc(NC(=O)c5c(F)cccc5F)c4)nn4ccccc34)n2)cc(OC)c1OC [GSK323521],2%
7,COc1cc(Nc2nccc(N3CCC(NC(=O)c4cc5ccccc5s4)C3)n2)cc(OC)c1OC (stereo not shown) [GSK1379760],17%
8,Fc1ccc(-c2ncn(C3CCNCC3)c2-c2ccnc(Oc3ccc(-c4ccccc4)cc3)n2)cc1 [SB-245391],0%
9,COc1cc2c(cc1OCCN1CCNCC1)ncc1c3ccc(C#N)cc3[nH]c21,0%
10,Cl.Cl.NCC(NCc1ccc(-c2ccnc3[nH]ccc23)s1)c1ccccc1 (stereo not shown) [GSK1321565],0%
11,O=c1[nH]cc(-c2ccc(N3CCOCC3)cc2)c2sc(-c3cn[nH]c3)cc12 [GSK2276055],0%
12,O=C(Nc1cccc(-c2nn3ccccc3c2-c2ccnc(Nc3cccc(F)c3)n2)c1)c1c(F)ccc(F)c1Cl [GSK357952],43%
13,COC(=O)Nc1nc2cc(Oc3ccc(NC(=O)Nc4cc(C(F)(F)F)ccc4F)cn3)ccc2[nH]1.Cl.Cl [GW681170],0%
14,COCCOCCOc1cc2ncc3c4ccc(C#N)cc4[nH]c3c2cc1OC,16%
15,c1ccc(-c2n[nH]cc2Nc2ccnc3ccccc23)nc1 [GW694077],0%
16,C[C@@H](Oc1cc(-n2cnc3cc(-c4ccnc(NCCS(C)(=O)=O)c4)ccc32)sc1C(N)=O)c1ccccc1Cl [GSK907232],0%
17,CN1CCN(CCCNc2nccc(-c3c(-c4ccc(F)cc4)nn4cc(C(F)(F)F)ccc34)n2)CC1 [GW621581],0%
18,Oc1cc(Nc2ccnc3cc(I)ccc23)ccc1F [GW552771],8%
19,COc1ccc(-c2coc3ccc(-c4nnc(SCc5ccc(OC)c(C(F)(F)F)c5)o4)cc23)cc1,25%

row,SMILES,%Inh
1,Cl.c1ccc(-c2ccc3c(Nc4ccc5[nH]ncc5c4)ccnc3c2)nc1 [GW440137],9%
2,COc1ccc(CNC(=O)NC2CCN(c3ccnc(Nc4ccc(F)cc4)n3)CC2)cc1 [GSK1379788],0%
3,Cn1cc(-c2ccc3c(c2)CCN3C(=O)Cc2cccc(Cl)c2)c2c(N)ncnc21 [GSK2606590],3%
4,Cl.NC(=O)c1cccc(Nc2nccc(Nc3ccc(Oc4c(Cl)cccc4Cl)c(Cl)c3)n2)c1 [GW659009],12%
5,Cc1ccc(F)c(C(=O)Nc2cccc(-c3nn4ccccc4c3-c3ccnc(Nc4cccc(F)c4)n3)c2)c1F [GSK361061],33%
6,Cc1occc1-c1ncc(OC[C@@H](N)Cc2c[nH]c3ccccc23)cc1-c1ccc2[nH]nc(C)c2c1.O=C(O)C(F)(F)F [GSK682037],0%
7,Cc1cccc(Nc2nc(N[C@H]3CCNC3)ncc2C(N)=O)c1.Cl [GSK2197149],0%
8,CN(c1ccc(NC(=O)Nc2cc(C(F)(F)F)ccc2F)cc1)c1ccnc(Nc2ccc(S(N)(=O)=O)cc2)n1 [GW809893],89%
9,CNC(=O)c1ccccc1Nc1nc(Nc2ccc(N3CCOCC3)cc2)ncc1Cl.Cl [GSK1576028],46%
10,Cl.Cl.NCC(NC(=O)c1cc(-c2ccccc2)c(-c2ccnc3[nH]ccc23)s1)c1ccccc1 (stereo not shown) [GSK1321561],0%
11,NCCCC(NC(=O)c1cc(Br)c(-c2ccnc3[nH]ccc23)s1)c1ccccc1.O=C(O)C(F)(F)F.O=C(O)C(F)(F)F (stereo not shown) [GSK1287544],6%
12,O=C(Nc1cccc(Oc2ccc3nc(NC(=O)C4CC4)cn3n2)c1)c1ccccc1C(F)(F)F,6%
13,Nc1n[nH]c2cnc(-c3ccccc3)cc12 [SB-642124],19%
14,CN1CCN(Cc2cccc(-c3ccc4c(Nc5ccc(Oc6ccccc6)cc5)ccnc4c3)c2)CC1 [GW578342],0%
15,Nc1ncc(-c2cccnc2)c2scc(-c3ccc4c(c3)CCN4C(=O)Cc3ccccc3)c12 [GSK683281],22%
16,O=C(Nc1cccc(-c2nn3ncccc3c2-c2ccnc(Nc3ccccc3)n2)c1)c1c(F)cccc1F [GSK198271],75%
17,Cl.c1ccc(-c2ccc3c(Nc4ccc5[nH]ccc5c4)ccnc3c2)nc1 [GW440138],0%
18,Cc1ccc(C(=O)Nc2ccc(Nc3ccnc4cc(-c5nccs5)ccc34)cc2O)cc1.Cl [GW494702],26%

# Source: PMC5540273 (PLoS ONE, 2017)
